Out of some 2,400 compounds screened, about 580 (24%) were called active. Not all results are given here. Unmarked numbers belong to inactive results.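 How the source made its calls: active means activity change at or above the mean plus 3 SD of buffer wells without dofetilide, per plate; inactive means the rest.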
Each molecule was assayed against Potassium voltage-gated channel subfamily KQT member 2 (Rattus norvegicus) (UniProt O88943) (assay: rat KCNQ2 channel activation by compounds alone, confirmation, counter-screen for hERG block protector project, cell-based, CHO, FluxOR thallium flux (AID 1942;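 further: normalized value minus buffer-control mean plus three SD of buffer wells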)). Settings: CHO-KCNQ2 cells, FluxOR thallium flux fluorescence; at 10 µM; active compounds read high.
Potassium voltage-gated channel subfamily KQT member 2 (Rattus norvegicus), sequence (O88943 whole entry, looked up): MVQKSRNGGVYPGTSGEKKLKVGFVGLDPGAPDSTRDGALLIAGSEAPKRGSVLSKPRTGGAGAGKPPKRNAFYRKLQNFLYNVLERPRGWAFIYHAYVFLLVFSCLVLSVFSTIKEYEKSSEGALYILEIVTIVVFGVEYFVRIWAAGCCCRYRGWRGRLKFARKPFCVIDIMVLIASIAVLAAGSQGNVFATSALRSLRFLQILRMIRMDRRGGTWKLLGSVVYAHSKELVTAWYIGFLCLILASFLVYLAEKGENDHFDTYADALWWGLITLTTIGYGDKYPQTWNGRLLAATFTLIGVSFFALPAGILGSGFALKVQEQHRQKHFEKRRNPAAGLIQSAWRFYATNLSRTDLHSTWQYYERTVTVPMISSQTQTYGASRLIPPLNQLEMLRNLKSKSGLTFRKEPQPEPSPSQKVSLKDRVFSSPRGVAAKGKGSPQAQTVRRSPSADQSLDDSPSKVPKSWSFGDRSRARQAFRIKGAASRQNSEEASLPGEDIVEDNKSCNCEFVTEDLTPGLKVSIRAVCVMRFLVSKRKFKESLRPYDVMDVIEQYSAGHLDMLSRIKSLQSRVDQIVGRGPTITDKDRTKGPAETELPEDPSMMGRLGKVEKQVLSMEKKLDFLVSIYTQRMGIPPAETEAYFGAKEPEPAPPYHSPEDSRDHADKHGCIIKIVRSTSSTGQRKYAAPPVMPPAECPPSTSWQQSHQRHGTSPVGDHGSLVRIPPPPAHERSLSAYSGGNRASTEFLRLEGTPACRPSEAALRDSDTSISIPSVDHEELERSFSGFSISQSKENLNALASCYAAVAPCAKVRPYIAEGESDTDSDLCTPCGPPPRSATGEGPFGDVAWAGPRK
In the case of CCCn1c(SC(C)C(=O)N2CCOCC2)nc2ccc(Br)cc2c1=O (stereo unspecified), the activity change, less the hit threshold is reported as -15.9%. With Cn1c(=O)c2sccc2n(Cc2cccc(Br)c2)c1=O the activity change, less the hit threshold was -20.7%. In the case of CCC(=O)NC(c1cccs1)c1ccc2cccnc2c1O (stereo unspecified), the activity change, less the hit threshold is reported as -16.7%. Work on CCc1ccc(/C=C/C(=O)c2cc(Br)ccc(=O)c2O)cc1 yielded an activity change, less the hit threshold of -8.6%. COc1cc(NC(=O)c2cc(-c3cccnc3)nc3ccc(C)cc23)c(OC)cc1Cl showed an activity change, less the hit threshold of -13.9%. For COc1ccc(N2CCN(C(=S)Nc3cccc(OC)c3)CC2)cc1, the activity change, less the hit threshold was -8.3%. Cc1ccccc1NC(=O)CN1C(=O)S/C(=C\c2ccc(-c3cc(C(=O)O)ccc3C)o2)C1=O was tested, and the activity change, less the hit threshold was -10.8%. In the case of CCCOc1ccc(C(=O)NNC(=S)NC(=O)c2ccccc2)cc1, the activity change, less the hit threshold is reported as -24.3%. Work on CCN(CC(=O)NCc1ccc(Cl)cc1)C(=O)CCOc1ccc(C)cc1 yielded an activity change, less the hit threshold of -24.3%. O=C(NC(=S)N1CCCC1)c1ccc(Cl)cc1 was tested, and the activity change, less the hit threshold was 4.3% (active). Molecule O=C(NC(=S)Nc1ccccc1)c1cncc(C#Cc2ccccc2)c1 has an activity change, less the hit threshold of -13%. Cc1cc(C)nc(SCc2nnc(SCC(=O)Nc3nc(-c4ccccc4)cs3)n2-c2ccccc2)n1 was tested, and the activity change, less the hit threshold was -11%. With COc1ccc(C(=O)N2CCN(Cc3ccc4c(c3)OCO4)CC2)cc1[N+](=O)[O-] the activity change, less the hit threshold was -19.3%. With CCOc1ccc(N=Nc2ccc(O)c3ncccc23)cc1 the activity change, less the hit threshold was -5.6%. Molecule C/C(=N\NC(=O)CSc1nc2ccccc2o1)c1ccc(O)cc1 has an activity change, less the hit threshold of -16.2%. CC(/C=C1\SC(=S)N(NS(=O)(=O)c2ccccc2)C1=O)=C\c1ccccc1 was tested, and the activity change, less the hit threshold was 18.1% (active). CCOC(=O)c1[nH]c(=O)[nH]c1COC(=O)c1cc2ccccc2o1 showed an activity change, less the hit threshold of -20.5%. COc1ccc(NC(=O)C(=O)NNC(=O)COc2ccc(OC)cc2)cc1 showed an activity change, less the hit threshold of -24.3%. Work on COc1cccc2cc(-c3nc4ccccc4[nH]3)c(=O)oc12 yielded an activity change, less the hit threshold of -23.9%. In the case of CCC1(c2ccccc2)NC(=S)N(c2ccc(C)cc2)N1 (stereo unspecified), the activity change, less the hit threshold is reported as 102% (active). In the case of CCCCCCC1CCC(C(=O)N2CCOCC2)CC1 (stereo unspecified), the activity change, less the hit threshold is reported as 5.9% (active). Work on Cc1nc2c(C(=O)NCc3cccs3)cnn2c(C)c1Cc1ccccc1 yielded an activity change, less the hit threshold of -25.2%. In the case of CC(Oc1ccc(Cl)cc1Cl)C(=O)NC(=S)N1CCc2ccccc21 (stereo unspecified), the activity change, less the hit threshold is reported as 24.1% (active). COc1cccc(N2CC(C(=O)Nc3nnc(SCC(=O)NCC4CCCO4)s3)CC2=O)c1 (stereo unspecified) showed an activity change, less the hit threshold of -12.6%. For CCn1cc(C(=O)NCCN(C)C)c(=O)c2cc(F)c(N3CCN(C)CC3)cc21, the activity change, less the hit threshold was -23.9%. Work on C=CCNC(=S)NC(=O)c1ccc(C)c(Br)c1 yielded an activity change, less the hit threshold of -17.6%.

Source: PubChem BioAssay AID1942 (Johns Hopkins Ion Channel Center, 2009)
